Assay outcomes: PubChem, National Center for Advancing Translational Sciences (NCATS)
In the library only some 11% were active in any assay of this set; here they are far more common.
L3MBTL1 inh: inhibitors of human L3MBTL1 | actives 0.66% (n = 230,000) | AlphaScreen L3MBTL1–H3K9me1 peptide binding | AID 485360 | Potency, µM (highest dose often 57.1 µM), for inactives: top-dose activity, negative = inhibition, most hits filed as inhibitors | Q9Y468; further: on the % scale 0 is the no-effect control and ±100 the full control effect; nearly all actives have a fitted effect of over 60% in size
Target sequence (Q9Y468 whole entry, looked up): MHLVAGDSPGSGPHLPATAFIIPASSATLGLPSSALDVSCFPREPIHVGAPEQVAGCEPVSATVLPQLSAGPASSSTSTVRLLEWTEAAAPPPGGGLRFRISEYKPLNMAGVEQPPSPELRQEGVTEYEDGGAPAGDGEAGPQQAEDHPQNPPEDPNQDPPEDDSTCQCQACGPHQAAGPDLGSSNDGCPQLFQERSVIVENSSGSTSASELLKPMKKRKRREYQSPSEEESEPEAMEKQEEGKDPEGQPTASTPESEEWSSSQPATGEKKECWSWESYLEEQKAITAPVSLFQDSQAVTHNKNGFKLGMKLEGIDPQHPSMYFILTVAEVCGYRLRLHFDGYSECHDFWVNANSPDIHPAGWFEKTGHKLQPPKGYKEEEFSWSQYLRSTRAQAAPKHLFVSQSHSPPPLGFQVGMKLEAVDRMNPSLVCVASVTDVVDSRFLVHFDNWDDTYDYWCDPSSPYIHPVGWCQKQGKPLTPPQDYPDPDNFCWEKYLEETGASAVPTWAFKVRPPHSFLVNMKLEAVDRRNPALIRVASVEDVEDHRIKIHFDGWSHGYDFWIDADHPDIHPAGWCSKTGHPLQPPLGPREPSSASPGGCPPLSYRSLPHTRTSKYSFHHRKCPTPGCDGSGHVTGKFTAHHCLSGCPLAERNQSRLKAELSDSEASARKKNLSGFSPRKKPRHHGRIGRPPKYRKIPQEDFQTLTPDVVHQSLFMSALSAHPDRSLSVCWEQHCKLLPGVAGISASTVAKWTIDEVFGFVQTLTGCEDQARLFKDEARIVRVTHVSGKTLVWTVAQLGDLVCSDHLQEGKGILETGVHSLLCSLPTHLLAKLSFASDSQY
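AlphaScreen proximity signal between nickel-chelate acceptor and streptavidin donor beads (final 10 ug/mL) reports binding of 50 nM L3MBTL1 to 75 nM biotin-H3 K9me1 peptide; complex incubated with compounds 30 min at room temperature; cefsulodin titration as control.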
G9a inh: G9a (human) methyltransferase inhibition | Q96KQ7 | AID 504332 | actives 8.8% (n = 350,000) | Potency, µM (highest dose often 102 µM), inactives show at the highest dose activity, negative = inhibition, hits mostly inhibitors | G9a H3K9 monomethylation, AlphaScreen, 2 h; further: on the % scale 0 is the no-effect control and ±100 the full control effect; nearly all actives have a fitted effect of over 75% in size
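Using a bead-based AlphaScreen, monomethylated H3K9 product from 2 h room-temperature reactions (G9a 20 nM, peptide 500 nM, SAM 20 uM) was detected with 0.5 ug/mL rabbit anti-H3K9me1 antibody.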
BAZ2B inh: blocks human BAZ2B. AlphaScreen BAZ2B-H3K14Ac peptide displacement. actives 4.4% (n = 360,000). Potency, µM (doses to about 114 µM), without a hit: top-dose activity change, negative = inhibition, usual class: inhibitors; further: on the % scale 0 is the no-effect control and ±100 the full control effect; nearly all actives have a fitted effect of over 60% in size
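BAZ2B (50 nM) with biotin-H3(5-23)K14Ac peptide (50 nM) in PBS pH 7.4, 0.01% Tween-20, preformed 30 min, then compound 30 min at room temperature; top concentration 110uM. AlphaScreen streptavidin donor/nickel chelate acceptor beads (10 ug/mL final), 20 min dark, signal read.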
JMJD2A Tudor inh: blocks the human JMJD2A Tudor domain | O75164 | AlphaScreen JMJD2A-Tudor / H3K4me3 peptide binding | Potency, µM (titrated, usually from 114 µM), inactives show at the highest dose activity change, negative = inhibition, usual class: inhibitors | actives 4.4% (n = 390,000) | AID 504339; further: on the % scale 0 is the no-effect control and ±100 the full control effect; nearly all actives have a fitted effect of over 50% in size
HP1b chromo inh: HP1-beta chromodomain-methylated histone interaction inhibition; P83916; AlphaScreen HP1-beta / biotin-H3K9me3 peptide binding; Potency, µM (titrated, usually from 114 µM), without a hit: at the highest dose activity change, negative = inhibition, actives largely listed as inhibitors; actives 0.56% (n = 390,000); further: nearly all actives have a fitted effect of over 70% in size
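Compound inhibition of the preformed complex between 50 nM HP1-beta and 50 nM biotinylated H3K9me3 peptide was read by AlphaScreen. Buffer was PBS pH 7.4 with 0.01% Tween-20. Incubations ran 30 min at room temperature, with 10 ug/mL donor/acceptor beads.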
* hit, by the source's call; ? = inconclusive; nt = no result shown; [ ] = remark or other dose. The call rests on the fitted dose curve; in most records, active means well fitted inhibition curve with a large enough effect; inconclusive means small, poorly fitted or top-dose-only effect; inactive means no such curve, though single readings can be large or run the other way. Potency means the concentration at half of the fitted maximal effect.

SMILES	L3MBTL1 inh	G9a inh	BAZ2B inh	JMJD2A Tudor inh	HP1b chromo inh
Cc1csc(NC(=O)CNS(=O)(=O)c2cccs2)n1	-1.6%	47.2%[12.7 µM]	-2.2%	8.91µM*	4.7%
Cc1cc(C)n2nc(SCc3cccc(S(=O)(=O)N(C)C)c3)nc2n1	nt	44.7µM*	-12.7%	0.3%	37.7%
CCCCOc1ccccc1C1CC(=O)Nc2ccc3ccccc3c21 (centres undefined)	nt	-38.6%[59 µM]	?	-28.8%	24.1%
O=C(O)CCCCCNC(=O)c1ccc(Br)cc1	nt	50.1µM*	?	-16.0%[57.1 µM]	40.1%
C1=C(c2ccccc2)CCN(c2nc3ccccc3n3cnnc23)C1	nt	22.4µM*	6.2%	-34.5%	-1.1%
Cc1cccc(NC(=O)CSc2nc3n[nH]c(C)c3c(=N)n2-c2cccc(Cl)c2)c1	nt	3.3%[59 µM]	3.7%	-6.4%	36.9%
O=c1[nH]c2ccc(S(=O)(=O)Nc3ccc(Cl)cc3)cc2o1	nt	?	-9.7%	-7.6%	56.5%
O=C(CCCCCNc1nc(=S)[nH]c2ccccc12)NCCc1ccc(Cl)cc1	7.4%	29.0%	-2.3%	-13.4%	34.0%
NC(=S)Nc1cccc(-c2n[nH]c(=S)o2)c1	-0.3%	39.8µM*	-20.8%	?	12.3%
Cc1ccccc1CNC(=O)c1ccc(CS(=O)Cc2ccc(Cl)cc2)o1 (centres undefined)	nt	-29.0%[59 µM]	-23.3%	-17.9%	4.8%
N=C1S/C(=C\c2ccco2)C(=O)N1c1ccc2c(c1)OCO2	?	44.7µM*	56.2µM*	?	-38.8%
NC(=S)Nc1cnc2ccccc2c1	0.7%	50.1µM*	9.2%	-9.0%	21.2%
COc1ccc(-n2nc(C(=O)Nc3ccc(C(C)=O)cc3)nc2-c2ccccc2)cc1	nt	?	-0.5%	-7.0%	45.7%
Cc1ccc2oc(-c3ccc(Cl)c(NC(=O)c4cc5ccccc5o4)c3)nc2c1	nt	?	2.9%	5.5%	35.2%
Cc1ccc(NC(=O)C2CCN(c3nc4ccccc4nc3C(F)(F)F)CC2)cc1F	nt	-1.1%[59 µM]	3.9%	4.9%	23.5%
S=c1[nH]c(-c2ccccc2)cn1/N=C/c1ccc(Br)cc1	nt	12.6µM*	-11.7%	5.5%	33.2%
CCOC(=O)c1c[nH]c(=S)n1C	0.7%	22.4µM*	-22.1%	31.6µM*	-15.2%
COc1cc2cc(NC(C)=O)cc(NCc3ccccc3)c2cc1OC	-16.2%	?	44.7µM*	?	-2.0%
CCc1nn(-c2ccccc2)c2c1-c1cc(OC)c(OC)cc1C1(N2)C(=O)Nc2ccccc21 (centres undefined)	nt	79.4µM*	?	?	-20.6%
O=C(c1cccc(S(=O)(=O)N2CCc3ccccc32)c1)N1CCN(c2ccccc2)CC1	-8.6%	22.4µM*	4.0%	-32.7%	-8.6%
CCOC(=O)N1CCN(S(=O)(=O)c2ccc(C(=O)N(CCCN(C)C)c3nc4c(C)c(C)ccc4s3)cc2)CC1	-5.4%	50.1µM*	-35.3%	?	-18.1%
Fc1ccccc1N1CCN(C2CCN(Cc3c[nH]c4ccccc34)CC2)CC1	-14.2%	-5.5%[59 µM]	0.5%	-6.1%	22.6%
C=C(C)C(=O)Nc1cccc(C2=NOC3(C2)C[C@@H](C(N)=O)N(C(=O)C2(C)CC2)C3)c1 (some centres undefined)	nt	?	1.58µM*	2.24µM*	2.51µM*
O=C(c1ccccc1-c1nc2ccccc2[nH]1)N1CCOCC1	nt	5.9%[12.7 µM]	-3.0%	-4.5%	27.0%
CC(C)c1ccc(S(=O)(=O)NCc2ccc3c(c2)CCN3C(=O)c2ccccc2)cc1	nt	9.6%[59 µM]	1.6%	-17.9%	20.2%[57 µM]
SMILES	L3MBTL1 inh	G9a inh	BAZ2B inh	JMJD2A Tudor inh	HP1b chromo inh
CC(C)(C)N(Cc1ccccc1)C(=O)c1ccc(Cl)cc1[N+](=O)[O-]	-24.1%	?	?	?	-24.3%
COc1cc(Cl)c(C)cc1NC(=O)Cn1cnc2sc(C)c(S(=O)(=O)N3CCCCC3)c2c1=O	nt	-23.8%[59 µM]	-12.1%	-20.8%	30.0%
CCOc1cc(N2CCOCC2)c(OCC)cc1NC(=O)c1cc(S(=O)(=O)N2CCOCC2)ccc1Cl	-11.9%	50.1µM*	?	?	-16.0%
O=C(CSc1nc(-c2cccs2)nc2cc(=O)[nH]n12)Nc1cccc(C(F)(F)F)c1	nt	52.8%[59 µM]	50.1µM*	-18.5%	33.2%
O=c1[nH]ccc2c(S(=O)(=O)N3CCCNCC3)cccc12	nt	0.6%[59 µM]	nt	nt	nt
COc1ccc(/C=N/n2c(-c3cccs3)n[nH]c2=S)cc1	-7.6%	?	-37.1%	44.7µM*	-16.8%
CCc1ccccc1NC(=O)c1cnc2sc(N3CCOCC3)nn2c1=O	nt	20.5%[59 µM]	36.0%	-16.9%	38.3%
CCN(CC)S(=O)(=O)c1ccc(N2CCCCC2)c(NC(=O)C2CCN(C(=O)c3ccc(F)cc3)CC2)c1	-9.7%	-13.8%[12.7 µM]	-4.4%	-23.1%	-19.5%
O=C(NC(=S)Nc1ccc(Cc2ccncc2)cc1)c1ccccc1F	0.0%	79.4µM*	-21.5%	-31.5%	-13.9%
CS(=O)c1ccccc1-c1nc(-c2cccc(Cl)c2)no1 (centres undefined)	18.5%	-3.4%	3.0%	35.5µM*	-1.7%
O=C(O)C(c1ccccc1)N1C(=O)/C(=C\c2ccc(O)c(O)c2)SC1=S (centres undefined)	nt	7.94µM*	8.91µM*	20µM*	25.1µM*
CCOc1ccc(NC(=O)CC2CC(C)(C)OC2=O)cc1 (centres undefined)	7.1%	-2.8%[59 µM]	-1.5%	-1.5%[11.4 µM]	-15.0%
CN1/C(=C/C=C(C#N)C#N)C(C)(C)c2ccccc21	20.6%	nt	2.5%	-17.9%	12.7%
Cc1nn(C)cc1CN(C)C(=O)CCc1nnc(CCC2CCCCC2)o1	8.0%	18.3%[12.7 µM]	-5.0%	-12.3%	20.8%
Cc1cccc(N(C)C(=O)CN(C)S(=O)(=O)c2ccc3[nH]c4c(c3c2)CCCC4)c1	nt	11.2µM*	?	?	?
COc1ccc(C)cc1NC(c1nnc(-c2ccccc2)o1)c1ccc(F)cc1Cl (centres undefined)	nt	?	?	-34.2%	-0.1%
CCCOc1cccc(C2C(C(=O)c3cc4ccccc4o3)=C(O)C(=O)N2c2cc(C)on2)c1 (centres undefined)	nt	-2.3%[0.501 µM]	?	?	-5.4%[57 µM]
COc1ccc(CC(=O)N(C)CC(=O)Nc2ccccc2SC)cc1	nt	-3.9%[59 µM]	2.1%	28.2µM*	-5.5%
COc1ccc(N2CCN(CC(=O)Nc3cc(C)cc(C)c3)CC2)cc1	-28.8%	79.4µM*	?	?	-19.6%
Cc1ccc(/C=N/NC(=O)CSc2nc3ccccc3[nH]2)o1	nt	44.7µM*	?	-24.7%	2.0%
CCOc1ccc(C(Nc2cccnc2)c2cc(Cl)c3cccnc3c2O)cc1 (centres undefined)	?	nt	44.7µM*	39.8µM*	?
Cc1ccc(CC(=O)NCCN2CCOCC2)cc1	1.8%	-8.2%	-12.4%	-11.0%	0.8%
CN(C(=O)c1cnccn1)c1nnc(-c2cnccn2)s1	2.0%	-7.6%[2.33 µM]	-3.1%	-20.7%	14.0%
N#C/C(=C\Nc1ccc2cn[nH]c2c1)c1nc(-c2ccccc2)cs1	nt	70.8µM*	nt	-10.5%	32.7%
CCOc1cc(C(c2c(C)[nH][nH]c2=O)c2c(C)[nH][nH]c2=O)ccc1OCc1ccc([N+](=O)[O-])cc1	nt	?	-30.9%	?	3.6%
CCOc1cc(CNC(=O)c2ccc3nc(C(C)C)oc3c2)cc(OCC)c1OCC	nt	-1.9%[59 µM]	3.6%	2.9%	24.4%[57 µM]
N[C@@H](C(=O)N[C@@H]1C(=O)N2C(C(=O)O)=C(Cl)CS[C@H]12)c1ccccc1	?	50.1µM*	31.6µM*	25.1µM*	18.3%
COc1cccc(C(C)=C2SC(=S)NC2=O)c1	nt	nt	nt	-34.7%	?
